Test results as given in PubChem BioAssay AID448 (National Center for Advancing Translational Sciences (NCATS), 2006).
About 45 (0.07%) of roughly 65,000 compounds were called active. Calls come from the whole dose curve. These entries were drawn from the full list.
Potency is the fitted concentration of half-maximal effect.

The compounds below were run on Schistosoma mansoni peroxiredoxin 2 (Prx2) (assay: Schistosoma Mansoni Peroxiredoxins (Prx2)). Settings: S. mansoni Prx2 activity coupled to TGR/GSH (TGR is thioredoxin glutathione reductase), NADPH fluorescence loss, qHTS.
Excerpt: NIH Molecular Libraries Screening Centers Network [MLSCN]
NIH Chemical Genomics Center [NCGC]
David Williams [Illinois State University]
Schistosoma mansoni, a causative agent of schistosomiasis, resides in the bloodstream of their host up to 30 years without being eliminated by the host immune attack. One proposed survival mechanism is the production of an antioxidant "firewall" that neutralizes the oxidative assault of the host's immune attack. Schistosoma mansoni peroxiredoxins (Prx) are important parasite antioxidant proteins that play a crucial role in redox balance mechanisms. […] First, the proteins are essential for the parasite survival. […] Third, the protein(s) is amenable for study at the molecular level and can be produced in bacteria in large quantities, in soluble and active form. Inhibition of Prx activity was screened in a coupled-enzyme format with reducing equivalents being transferred from NADPH to […] intermediate via thioredoxin/glutathione reductase (TGR)-catalyzed reaction, then from thioredoxin to hydrogen peroxide via Prx-catalyzed electron transfer. A decrease in the fluorescence intensity of NADPH was used to measure the enzyme activity. Purified S. mansoni TGR and Prx were provided by Professor David L. Williams, Illinois State University.
NCGC Assay Protocol Summary:
100 mM phosphate buffer, pH 7.4, 10 mM EDTA, 0.01% Tween-20.
100 uM NADPH/25 nM TGR/700 uM GSH/50 nM Prx2 mixture in columns 1, 2, 5-48. Titration of control potassium antimonyl tartrate (PAT, from 1 mM, then 1:5) pin-transferred to lower half of column 2. Column 1 and upper half of column 2 are neutral (100% activity).
Three uL of reagents were dispensed to 1536-well Greiner black plates. Compounds and controls (20 nL) were transferred via Kalypsys PinTool. The plates were incubated for 15 min at room temperature, and then a 1 uL aliquot of 400 uM NADPH/700 uM GSH was added, immediately followed by a 1uL aliquot of 2.5 mM H2O2 (to start the reaction). The plate was transferred to ViewLux (Perkin-Elmer) High-throughput CCD imager where kinetic measurements (every 30 sec, for a total of 8 min) of NADPH fluorescence were taken using 365 nm excitation/450 nm emission filter set. During dispense, enzyme-containing reagent bottles were kept submerged into 4 deg C water bath to minimize degradation.
Keywords: NIH Roadmap, MLSCN, MLI, MLSMR, David Williams, Peroxyredoxin, Schistosoma mansoni, prx2, prx, , qHTS, NCGC
For `Nc1nc(N)c2[nH]c(CNc3ccc(C(=O)O)cc3)nc2n1`, the Potency was > 57 µM (inactive). In the case of `COc1ccccc1CCn1c(=O)c(-c2cn(C)c3ccccc23)nc2cncnc21`, the Potency is reported as > 57 µM (inactive). For `Cc1cc(N2CCCCC2)nc2ccc(Cc3ccc4nc(N5CCCCC5)cc(C)c4c3)cc12`, the Potency was > 11.4 µM (inactive). In the case of `CC(C)C[C@@H](CC(=O)N[C@@H](CCC(=O)O)CC(=O)O)NC(=O)[C@@H]1CCCC[C@H]1NC(=O)C[C@@H](NC(=O)C[C@H](CO)NC(=O)[C@@H]1CCCC[C@H]1N)C(C)C`, the Potency is reported as > 25.6 µM (inactive). `O=c1c(CCc2ccccc2)nc2cnc(N3CCNCC3)nc2n1Cc1cccs1` was tested, and the Potency was > 57 µM (inactive). `CS(=O)(=O)N1CCC2(CCN(c3ccncc3)CC2)CC1` was tested, and the Potency was > 57 µM (inactive). `N[C@H](C(=O)O)c1ccc(C(=O)O)c(O)c1` was tested, and the Potency was > 57 µM (inactive). With `Cc1cc(OCC(=O)O)c(Cl)cc1Cl` the Potency was > 57 µM (inactive). In the case of `CC(C)NC(=O)N1CC[C@@]2(CCCN(C(=O)c3cccc(F)c3)C2)C1`, the Potency is reported as > 57 µM (inactive). With `Cn1c(=S)c2[nH]c(SCCCc3ccccc3)nc2n(C)c1=O` the Potency was > 57 µM (inactive). `CN1CCC2(CC1)CCN(S(=O)(=O)c1ccccc1)CC2` was tested, and the Potency was > 57 µM (inactive). With `Cc1cc2c(cc1C)NC1=C(N2)O[C@H](c2c[nH]c3ccc(COc4ccccc4)cc23)C1=O` the Potency was > 57 µM (inactive). In the case of `O=c1c(-c2cc(F)cc(F)c2)nc2cnc(Oc3ccccc3)nc2n1C[C@H]1CCCO1`, the Potency is reported as > 11.4 µM (inactive). For `FC(F)(F)c1ccccc1-c1nc(-n2ccnc2)c2ccccc2n1`, the Potency was > 57 µM (inactive). `O=C(O)c1ccc(C(=O)O)c2c(C(=O)O)ccc(C(=O)O)c12` was tested, and the Potency was > 57 µM (inactive). In the case of `COc1ccccc1CNc1ncnc2ccc(-c3c(C)noc3C)cc12`, the Potency is reported as > 57 µM (inactive). In the case of `CC(C)c1ccc2c([Si](C)(C)C)c3c(nc2c1)-c1cccc(=O)n1C3`, the Potency is reported as > 57 µM (inactive). `COc1ccc2[nH]c3cc4c(=O)c5cc(OC)ccc5[nH]c4cc3c(=O)c2c1` was tested, and the Potency was > 57 µM (inactive). With `Cc1cccc(CNc2ccnc(-c3cccnc3)n2)c1` the Potency was > 57 µM (inactive). For `C[C@@H](C(=O)Nc1ccc2ccccc2c1)[C@@H]1C[C@@]1(C)[C@@H](NC(=O)c1cccnc1)c1ccccc1`, the Potency was > 57 µM (inactive). `CCNc1ncc2ncc(=O)n(Cc3cccc(OC)c3)c2n1` was tested, and the Potency was > 57 µM (inactive). `Cc1c(C)c2c(c(C)c1O)CC[C@@](C)(CN1CCN(c3cc(N4CCCC4)nc(N4CCCC4)n3)CC1)O2` was tested, and the Potency was > 25.6 µM (inactive). `CN(C)C(=O)c1ccc(-c2cncnc2NC2CCNCC2)cc1` was tested, and the Potency was > 57 µM (inactive). With `COc1ccc(Br)c2c1C[C@H](C(=O)O)CC2` the Potency was > 57 µM (inactive). For `COC(=O)[C@@H]1[C@H]2C[C@H]3c4[nH]c5cc(OC)ccc5c4CCN3C[C@@H]2C[C@@H](OC(=O)c2cc(OC)c(OC)c(OC)c2)[C@@H]1OC`, the Potency was > 57 µM (inactive). With `O=C(c1ccc(F)cc1)C1CCN(CCCCc2ccccc2)CC1` the Potency was > 57 µM (inactive). `Cc1ccnc(N)c1` was tested, and the Potency was > 25.6 µM (inactive). For `COc1ccccc1CNc1cc(-c2ccccc2CN(C)C)ncn1`, the Potency was > 57 µM (inactive). `O=C(NCc1ccccc1)[C@H]1C[C@@H]1[C@H](NP(=O)(c1ccccc1)c1ccccc1)c1ccccc1` was tested, and the Potency was > 57 µM (inactive). `COc1ccccc1-c1nc(NCCNC(C)=O)c2ccccc2n1` was tested, and the Potency was > 57 µM (inactive). `O=C(c1cccc(F)c1)N1CCC2(CCCN(Cc3ccncc3)C2)CC1` was tested, and the Potency was > 57 µM (inactive). `O=c1cc(-c2ccccc2)[nH]c2nc(Cl)ccc12` was tested, and the Potency was > 57 µM (inactive). For `O=c1cc(-c2ccc(O)c(O)c2)oc2cccc(O)c12`, the Potency was > 57 µM (inactive). In the case of `CC(C)C[C@@H](CC(=O)N[C@@H](CCC(=O)O)CC(=O)O)NC(=O)[C@@H]1CCCC[C@H]1NC(=O)C[C@@H](NC(=O)C[C@H](Cc1c[nH]c2ccccc12)NC(=O)[C@@H]1CCCC[C@H]1N)C(C)C`, the Potency is reported as > 57 µM (inactive). In the case of `C[N+]1(CCN=C=NC2CCCCC2)CCOCC1`, the Potency is reported as > 57 µM (inactive). `O=C(c1cc(C(F)(F)F)cc(C(F)(F)F)c1)N1CCC2(CC1)CN(c1ccncc1)C2` was tested, and the Potency was > 57 µM (inactive). With `O=C(c1csnn1)N1CCC[C@@]2(CCN(Cc3nccs3)C2)C1` the Potency was > 57 µM (inactive). For `COC(=O)[C@@]1(Cc2ccc(F)cc2)[C@H]2c3cc(C(=O)N4CCCC4)n(Cc4ccc(OC(F)(F)F)cc4)c3C[C@H]2CN1C(=O)c1ccccc1`, the Potency was > 57 µM (inactive). `CC[C@]1(C)CC(=O)NC1=O` was tested, and the Potency was > 57 µM (inactive). With `Cn1cc(-c2nc3cnc(N4CCNCC4)nc3n(CCC#N)c2=O)c2ccccc21` the Potency was > 57 µM (inactive). `O=C(O)c1ccc(C(=O)c2ccccc2C(=O)O)cc1C(=O)O` was tested, and the Potency was > 57 µM (inactive). In the case of `O=C1c2ccccc2C(=O)N1CCCSc1ccccc1`, the Potency is reported as > 57 µM (inactive). For `O=C(O)COc1c(Cl)cc(Cl)c2cccnc12`, the Potency was > 57 µM (inactive). For `COc1cccc(Cn2c(=O)c(-c3cc(F)cc(F)c3)nc3cnc(OC)nc32)c1`, the Potency was > 57 µM (inactive). In the case of `CCC[C@@H]1C[C@@]1(CCC)C(NC(=O)c1ccc(-c2ccccc2)cc1)c1cccc(Cl)c1` (some centres not stated), the Potency is reported as > 57 µM (inactive). `COc1cccc(-c2nc(Nc3ccncc3)c3ccccc3n2)c1` was tested, and the Potency was > 57 µM (inactive). With `Clc1ccc(C(c2ccc(Cl)cc2)n2cc[n+](C[C@@H](OCc3ccc(Cl)cc3Cl)c3ccc(Cl)cc3Cl)c2)cc1` the Potency was > 57 µM (inactive). `CC(=O)N1CCC2(CC1)CCN(c1ccncc1)CC2` was tested, and the Potency was > 57 µM (inactive). With `CCOc1ccc(N=NS(=O)(=O)O)cc1` the Potency was > 57 µM (inactive). For `NCCNCC1CCNCC1`, the Potency was > 57 µM (inactive). In the case of `CN(C)c1cc2c(Nc3ccc4c(cnn4Cc4ccccc4)c3)ncnc2cn1`, the Potency is reported as > 57 µM (inactive). With `C[C@@H]1CC[C@H]2[C@H](C)[C@H]3[C@H](C[C@H]4[C@@H]5CC=C6C[C@@H](O)CC[C@@]6(C)[C@@H]5C[C@@H](O)[C@]34C)N2C1` the Potency was > 57 µM (inactive).
